In the library only some 6.9% were active in any assay of this set; here they are far more common.
ASM inhibitor: human S-ASM enzyme inhibition. P17405. placental ASM, HMU-PC fluorogenic substrate, 60 min. Potency, µM (series often up to 57.5 µM), without a hit: top-dose activity change, negative = inhibition, most hits filed as inhibitors. actives 0.006% (n = 340,000). AID 504937; note: potency is the fitted concentration of half-maximal effect
Target sequence (P17405 47-631 limits assumed): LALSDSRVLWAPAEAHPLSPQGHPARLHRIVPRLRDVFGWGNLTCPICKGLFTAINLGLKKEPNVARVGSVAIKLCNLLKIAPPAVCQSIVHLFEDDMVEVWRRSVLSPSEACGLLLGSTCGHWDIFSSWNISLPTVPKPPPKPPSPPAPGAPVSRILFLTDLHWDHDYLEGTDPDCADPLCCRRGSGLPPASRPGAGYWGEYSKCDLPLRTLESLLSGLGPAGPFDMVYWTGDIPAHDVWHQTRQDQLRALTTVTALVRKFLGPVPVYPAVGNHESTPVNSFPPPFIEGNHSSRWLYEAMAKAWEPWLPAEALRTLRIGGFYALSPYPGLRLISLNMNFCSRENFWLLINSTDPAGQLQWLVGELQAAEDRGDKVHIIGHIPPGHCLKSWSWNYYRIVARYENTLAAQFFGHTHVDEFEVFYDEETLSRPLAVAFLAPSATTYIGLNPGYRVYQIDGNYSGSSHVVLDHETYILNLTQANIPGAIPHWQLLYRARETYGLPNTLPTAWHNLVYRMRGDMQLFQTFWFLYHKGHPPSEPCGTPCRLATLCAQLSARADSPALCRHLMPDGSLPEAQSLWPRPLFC
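HMU-PC0 cleavage (9 uM final) by human placental ASM, 60 min at 37 °C following 10 min compound exposure at RT; stopped at pH 10, fluorescence Ex 386/Em 447 nm.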
SW480 rereplic: DNA re-replication induction in SW480 cells; SW480 DNA re-replication, Hoechst DNA content imaging, 48 h; Potency, µM (doses to about 46.1 µM), without a hit: at the top dose re-replication activation, usual class: activators; actives 1.8% (n = 340,000); AID 624297; note: potency is the fitted concentration of half-maximal effect; % of control where 0% means no effect; nearly all actives have a fitted effect of over 55% in size
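Cells (250 per well) received 23 nL compound or DMSO by pin tool and were kept 48 hr at 37 C, 5% CO2. Nuclei were then stained with Hoechst for 40 min and scanned for DNA content.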
Giardia killer: Giardia lamblia killing; Giardia lamblia trophozoite viability; activity change, % at 7.66 µM, hits read low; actives 0.15% (n = 340,000); AID 540267; in the data active = activity change below about -80%; inconclusive = between about -30% and that limit;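 note: parasites exposed to compound for two days anaerobically before the ATP read; % is set by controls: 0 for no effect and ±100 for the full control effect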
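Compounds were tested on trophozoites seeded at 100 cells/well and held 48 hrs at 37 deg C anaerobically. An ATP-based luminescent kit measured the remaining live cells.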
KB-3-1 tox: KB-3-1 parental cell cytotoxicity; Potency, µM (series often up to 46.1 µM), most hits filed as cytotoxic; KB-3-1 viability, CellTiter-Glo ATP luminescence, 72 h; actives 1.4% (n = 400,000); note: potency is the fitted concentration of half-maximal effect; % is set by controls: 0 for no effect and ±100 for the full control effect; nearly all actives have a fitted effect of over 60% in size
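72 h, 37 °C compound treatment of KB-3-1 parental cells; CellTiter-Glo added, 10 min, luminescence read. Data corrected against DMSO-only plates and normalized before curve fitting.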
MCF10A rereplic: induces DNA re-replication in MCF 10a normal breast cells. MCF 10A DNA re-replication, Hoechst nuclear intensity, 48 h. Potency, µM (series often up to 46.1 µM), inactives show at the highest dose activity, positive = re-replication, most hits filed as activators. actives 2.9% (n = 350,000); note: potency is the fitted concentration of half-maximal effect; % of control where 0% means no effect; nearly all actives have a fitted effect of over 50% in size
KB-V1 cytotox: KB-V1 MDR subline cytotoxicity; KB-V1 MDR cells viability, CellTiter-Glo, 72 h; Potency, µM (series often up to 46.1 µM), usual class: cytotoxic; actives 3.4% (n = 400,000); AID 1347076; note: potency is the fitted concentration of half-maximal effect; % is set by controls: 0 for no effect and ±100 for the full control effect; nearly all actives have a fitted effect of over 60% in size
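Cells of the MDR subline KB-V1 are plated, dosed with compound at multiple concentrations, and incubated 72 h at 37 degrees C; CellTiter-Glo is then added and luminescence read after 10 min.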
Starred values were filed as active, the others as inactive; i = inactive; ? = inconclusive; . = no result given; [ ] = dose if it differs, or a comment. Unless noted, calls come from the whole dose curve; as a rule, active = well fitted curve in the direction sought with a large enough effect; inconclusive = small, poorly fitted or top-dose-only effect, or another doubt; inactive = no such curve, though single readings can be large; an effect the other way counts as inactive or inconclusive.

SMILES	ASM inhibitor	SW480 rereplic	Giardia killer	KB-3-1 tox	MCF10A rereplic	KB-V1 cytotox
Oc1ccc2ccccc2c1C=NNc1ccccn1	4.5%	7.31µM*	-1.1	?	?	0.517µM*
Cc1csc(CNc2ncnc3ccc(-c4ccc5c(c4)OCCO5)cc23)c1	-22.8%	-2.7%	25.1	?	?	i
CC(C)OCCCNc1ncnc2c1[nH]c1ccccc12	1.7%	0.0%	3.5	7.31µM*	-4.8%	?
COc1ccc(-c2nn(-c3ccccc3)cc2C(=O)N2CCOCC2)cc1	0.3%	1.4%	-12.5	i	9.4%	i
COc1ccc(S(=O)(=O)N2CCC(C(=O)NC(c3nc4ccccc4[nH]3)C(C)C)CC2)cc1 (configuration not stated)	3.9%	9.0%	-3.8	i	?	i
CCOc1ccc(CCNC(=O)Cc2ccc(NC(=O)N3CCSc4ncccc43)cc2)cc1	.	.	.	i	.	i
COCCn1nnnc1C(c1cc2cc(C)cc(C)c2[nH]c1=O)N1CCN(c2ccccc2F)CC1 (configuration not stated)	-2.5%	0.9%	-15.4	i	1.9%	23.1µM*
Cc1ccc(C)c(Nc2nc3nonc3nc2Nc2cccc(C)c2C)c1	.	.	.	20.6µM*	.	?
CCOC(=O)C1CCN(C(=O)c2ccccc2)C(CC)C1=O (configuration not stated)	0.5%	-5.1%	11.1	i	2.5%	20.6µM*
COc1ccc(CNC(=O)C(=O)NCC(c2ccco2)S(=O)(=O)c2ccc(Cl)cc2)cc1 (configuration not stated)	.	.	.	i	.	i
C[C@H](C(=O)OCO/N=[N+](\[O-])N1CCCC1)c1cccc2ccccc12	.	.	-14.7	.	.	.
COc1cc2c(C(=O)NCc3ccc4c(c3)OCO4)cn(CC(C)C)c(=O)c2cc1OC	-1.6%	-2.0%	-3.3	i	14.6µM*	i
Cc1ccc2onc(CNC(=O)Nc3ccccc3C#N)c2c1	.	.	.	i	.	i
Cc1ccc(Cl)cc1N1CCN(C2CCCCC2NS(=O)(=O)c2ccccc2)CC1 (configuration not stated)	-6.9%	-17.1%	2.9	i	6.6%	i
Cc1cc(C)nc(SCC(=O)Nc2ccnc3ccccc23)n1	-0.4%	2.8%	-4.6	3.66µM*	-6.3%	4.61µM*
O=C1CC(N2C(=O)/C(=C/C=C/c3ccccc3)SC2=S)C(=O)N1c1ccccc1 (configuration not stated)	-14.3%	-39.7%	-3.9	i	4.61µM*	i
CC[N+]1(CC(=O)c2ccc(I)cc2)CCCCC1	.	.	.	i	.	i
COc1cc(C(=O)Nc2cccc(S(=O)(=O)N3CCCC3)c2)cc(OC)c1C	-8.1%	0.7%	0.5	?	?	23.1µM*
O=C1C(=O)N(CNc2cccnc2)c2ccccc21	1.0%	-2.8%	-4.1	i	3.6%	i
CNc1oc(/C=C/c2ccccc2)nc1C#N	i	?	8.4	i	20.6µM*	i
CCc1ccccc1NC(=O)Nc1ccc2snnc2c1	.	.	.	i	.	i
C1=C(CCNc2ncnc3c2[nH]c2ccccc23)CCCC1	-12.3%	9.7%	2.1	5.17µM*	?	?
CCn1c(SCC(=O)Nc2oc(-c3ccccc3)c(-c3ccccc3)c2C#N)nnc1-c1ccco1	-12.6%	8.9%	-1.6	i	?	?
CON(C)c1nc(OCCNC(=O)OCc2ccc(Cl)cc2C)nc(N(C)C)n1	-2.8%	-1.4%	24.7	i	7.1%	1.64µM*
CCCNC(=O)c1cc2c(c(-c3cccc(-c4cc5ccccc5o4)c3)n1)[C@H](CCO)N(C(=O)NC(C)C)C2	.	.	.	i	.	?

Source: PubChem
